Experimental data reported in PubChem BioAssay (NCI).
About 79,000 compounds went through this panel and 15% of them were active in at least one assay; those are over-represented in the sample as a whole. Activity calls are given as the source filed them. Cut-off read from the data, not from the text of the source: active = growth inhibition above about 70%; inactive = the rest.

Experiments:
[1] = NCI Yeast Anticancer Drug Screen. Data for the wt1 strain (AID 149);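 note: 0% = growth of vehicle-treated wt1 cultures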; conditions: S. cerevisiae wt1 strain (SPY 50644) growth inhibition, active compounds read high
In short: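 The wt1 strain was treated with compounds, and growth was compared with vehicle-treated cultures to give inhibition.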

[2] = NCI Yeast Anticancer Drug Screen. Data for the rad50EPP+ strain (AID 151);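 note: 0% = growth of vehicle-treated control cultures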; conditions: S. cerevisiae rad50 mutant strain, active compounds read high
In short: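 Growth inhibition read against vehicle controls in rad50EPP+ yeast, a strain altered in DNA damage repair, after compound exposure.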

[3] = NCI Yeast Anticancer Drug Screen. Data for the rad50 strain (AID 155);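 note: 0% = growth of vehicle-only cultures of the same strain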; conditions: S. cerevisiae rad50 strain growth inhibition, active compounds read high
In short: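 Cells are treated with compound, grown, and their growth is then scored against vehicle-only cultures of the same repair-deficient yeast strain.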

[4] = NCI Yeast Anticancer Drug Screen. Data for the mec2-1 strain (AID 157); conditions: S. cerevisiae mec2-1 strain, active compounds read high
In short: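 Yeast mec2-1 mutant treated with compound. Readout: growth inhibition vs vehicle controls.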

[5] = NCI Yeast Anticancer Drug Screen. Data for the rad14 strain (AID 159);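 note: 0% = growth of vehicle-treated control cultures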; conditions: S. cerevisiae rad14 strain growth inhibition, active compounds read high
In short: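 Readout: yeast growth inhibition, referenced to vehicle-only cultures. Strain bears a defined alteration in DNA damage repair.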

[6] = NCI Yeast Anticancer Drug Screen. Data for the sgs1 mgt1 strain (AID 161);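 note: 0% = growth of cultures given vehicle only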; conditions: S. cerevisiae sgs1 mgt1 strain, active compounds read high
In short: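 Test agents were incubated with a DNA-repair-mutant yeast strain. Growth was then read and compared against vehicle-treated controls.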

[7] = NCI Yeast Anticancer Drug Screen. Data for the CLN2oe strain (AID 163);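 note: 0% = growth of vehicle-only control cultures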; conditions: S. cerevisiae CLN2oe strain, active compounds read high
In short: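 Read-out: yeast growth inhibition, expressed relative to vehicle-only controls. The strain bears an engineered cell-cycle alteration.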

[8] = NCI Yeast Anticancer Drug Screen. Data for the cln2 rad14 strain (AID 165);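 note: 0% = growth equal to vehicle treated cultures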; conditions: S. cerevisiae cln2 rad14 strain, active compounds read high
In short: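 cln2 rad14 yeast strain; compound exposure; growth inhibition read vs vehicle controls.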

[9] = NCI Yeast Anticancer Drug Screen. Data for the bub3 strain (AID 167); conditions: S. cerevisiae bub3 mutant strain, active compounds read high
In short: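 Part of a panel of yeast mutants defective in DNA damage repair or cell cycle regulation. Each strain is grown with compound, and inhibition is calculated relative to solvent-treated cultures.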

[10] = NCI Yeast Anticancer Drug Screen. Data for the wt2 strain (AID 169);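 note: 0% = growth of vehicle-treated yeast cultures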; conditions: S. cerevisiae wt2 strain growth inhibition, active compounds read high
In short: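 Read-out: growth inhibition versus vehicle-treated control cultures after compound exposure of the yeast strain.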

[11] = NCI Yeast Anticancer Drug Screen. Data for the mlh1 strain (AID 171);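 note: 0% = growth of vehicle-treated control cultures of the same strain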; conditions: S. cerevisiae mlh1 strain growth inhibition, active compounds read high
In short: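 Read-out: growth inhibition versus vehicle controls. Strain: engineered yeast with a defined DNA repair or cell cycle defect, compound-treated.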

[12] = NCI Yeast Anticancer Drug Screen. Data for the sgs1 strain (AID 173);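 note: 0% = growth of vehicle-only control cultures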; conditions: S. cerevisiae sgs1 mutant, active compounds read high
In short: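 Read-out: yeast growth inhibition relative to vehicle controls, following compound exposure of a strain with a defined DNA repair/cell cycle alteration.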

[13] = NCI Yeast Anticancer Drug Screen. Data for the mlh1 rad18 strain (AID 175); conditions: S. cerevisiae mlh1 rad18 strain growth inhibition, active compounds read high
In short: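 Yeast w/ defined DNA-repair lesions; compound exposure; growth vs vehicle controls → % inhibition.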

[14] = NCI Yeast Anticancer Drug Screen. Data for the rad18 strain (AID 177); conditions: S. cerevisiae rad18 mutant growth inhibition, active compounds read high
In short: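 Readout: growth inhibition vs vehicle controls. Cells: genetically altered yeast strain, DNA repair defect.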

[15] = at 5.0 µM (retest, dose inferred, filed as 0.5)
[16] = at 50.0 µM (retest, dose inferred, filed as 5.0)

Measured: growth inhibition

CCN(CC)c1cccc(Nc2nc3ccccc3s2)c1
inactive: [1]; at 1.2 µM 8% | [1]; at 3.7 µM 10% | [1]; at 11.0 µM 6% | [1]; at 33.0 µM 7% | [1]; at 100.0 µM 5% | [2]; at 1.2 µM -9% | [2]; at 3.7 µM 0% | [2]; at 11.0 µM -2% | [2]; at 33.0 µM 1% | [2]; at 100.0 µM 19% | [3]; at 1.2 µM 8% | [3]; at 3.7 µM 9% | [3]; [15] -4% | [3]; at 11.0 µM 5% | [3]; at 33.0 µM 7% | [3]; [16] 2% | [3]; at 50.0 µM 1.6% | [3]; at 100.0 µM 7% | [4]; at 1.2 µM 13% | [4]; at 3.7 µM 14% | [4]; [15] -5% | [4]; at 11.0 µM 15% | [4]; at 33.0 µM 16% | [4]; [16] 1% | [4]; at 50.0 µM 7.7% | [4]; at 100.0 µM 8% | [5]; at 1.2 µM 7% | [5]; at 3.7 µM 7% | [5]; at 11.0 µM 7% | [5]; at 33.0 µM 7% | [5]; at 100.0 µM 7% | [6]; [15] 3% | [6]; [16] 21% | [6]; at 50.0 µM 17.4% | [7]; at 1.2 µM -3% | [7]; at 3.7 µM 1% | [7]; at 11.0 µM -1% | [7]; at 33.0 µM -4% | [7]; at 100.0 µM -10% | [8]; [15] -9% | [8]; [16] -1% | [8]; at 50.0 µM -7.1% | [9]; at 1.2 µM 0% | [9]; at 3.7 µM -1% | [9]; [15] 32% | [9]; at 11.0 µM 5% | [9]; at 33.0 µM 14% | [9]; at 100.0 µM 30% | [10]; at 1.2 µM -1% | [10]; at 3.7 µM -1% | [10]; at 11.0 µM -1% | [10]; at 33.0 µM -2% | [10]; at 100.0 µM -3% | [11]; at 1.2 µM 10% | [11]; at 3.7 µM 9% | [11]; at 11.0 µM 10% | [11]; at 33.0 µM 9% | [11]; at 100.0 µM 8% | [12]; at 1.2 µM 8% | [12]; at 3.7 µM 7% | [12]; at 11.0 µM 7% | [12]; at 33.0 µM 7% | [12]; at 100.0 µM 5% | [13]; [15] 4% | [13]; [16] 20% | [13]; at 50.0 µM 25.1% | [14]; at 1.2 µM 7% | [14]; at 3.7 µM 7% | [14]; at 11.0 µM 6% | [14]; at 33.0 µM 3% | [14]; at 100.0 µM 1%
active: [9]; [16] 83% | [9]; at 50.0 µM 89.8%

Cc1ccc2c(/C=C/c3ccc(N(C)C)cc3)ccnc2c1C
inactive: [1]; at 1.2 µM -44% | [1]; at 3.7 µM -45% | [1]; at 11.0 µM -44% | [1]; at 33.0 µM -39% | [1]; at 100.0 µM 59% | [2]; at 1.2 µM -22% | [2]; at 3.7 µM -30% | [2]; at 11.0 µM -15% | [2]; at 33.0 µM 22% | [2]; at 100.0 µM 41% | [3]; at 1.2 µM -15% | [3]; at 3.7 µM -41% | [3]; [15] 9% | [3]; at 11.0 µM -20% | [3]; at 33.0 µM 14% | [3]; [16] 35% | [3]; at 100.0 µM 67% | [4]; at 1.2 µM -27% | [4]; at 3.7 µM -33% | [4]; [15] -7% | [4]; at 11.0 µM -42% | [4]; at 33.0 µM -16% | [4]; [16] 21% | [4]; at 100.0 µM 58% | [5]; at 1.2 µM -25% | [5]; at 3.7 µM -11% | [5]; at 11.0 µM -11% | [5]; at 33.0 µM -6% | [6]; [15] 33% | [7]; at 1.2 µM 26% | [7]; at 3.7 µM 34% | [7]; at 11.0 µM 26% | [7]; at 33.0 µM 39% | [8]; [15] 22% | [8]; [16] 61% | [8]; at 50.0 µM 29.9% | [9]; at 1.2 µM -8% | [9]; at 3.7 µM 7% | [9]; [15] 43% | [9]; at 11.0 µM 28% | [9]; at 33.0 µM 58% | [10]; at 1.2 µM -12% | [10]; at 3.7 µM -45% | [10]; at 11.0 µM -4% | [10]; at 33.0 µM 63% | [11]; at 1.2 µM -13% | [11]; at 3.7 µM -28% | [11]; at 11.0 µM -19% | [11]; at 33.0 µM 54% | [12]; at 1.2 µM -26% | [12]; at 3.7 µM -51% | [12]; at 11.0 µM -4% | [13]; [15] 1% | [13]; [16] 14% | [14]; at 1.2 µM 1% | [14]; at 3.7 µM -9% | [14]; at 11.0 µM -12% | [14]; at 33.0 µM 29% | [14]; at 100.0 µM 65%
active: [3]; at 50.0 µM 71.4% | [4]; at 50.0 µM 84.8% | [5]; at 100.0 µM 77% | [6]; [16] 87% | [6]; at 50.0 µM 86.5% | [7]; at 100.0 µM 71% | [9]; [16] 81% | [9]; at 50.0 µM 79.5% | [9]; at 100.0 µM 84% | [10]; at 100.0 µM 86% | [11]; at 100.0 µM 87% | [12]; at 33.0 µM 82% | [12]; at 100.0 µM 87% | [13]; at 50.0 µM 81.8%
